# Test results from PubChem BioAssay AID1224853 (National Center for Advancing Translational Sciences (NCATS), 2016).
# Records with an inconclusive call do not appear. Active and inactive are the calls of the source. Calls follow the shape of the dose curve; as a rule, active = well fitted inhibition curve with a large enough effect; inconclusive = small, poorly fitted or top-dose-only effect; inactive = no such curve, though single readings can be large or run the other way.
# Assay: Confirmation assay for measurement of the activity of small molecule inhibitors on Zika virus induced Caspase-3 activity in human astrocytoma cells
# Conditions: SNB-19 ZIKV-induced caspase-3/7, luminescence, 6 h; series mostly up to 46.1 µM
# Outline: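 Caspase-Glo 3/7 luminescence after 6 h Zika infection (2 FFU/cell) of SNB-19 cells given compound 1 h beforehand. Data were normalised to uninfected and infected wells; percent inhibition of caspase-3 rise reported.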
row,SMILES,Potency
1,Nc1ccc(N=Nc2ccccc2)c(N)n1,12.3 µM (active)
2,CCC(C(=O)O)c1ccc(N2Cc3ccccc3C2=O)cc1 (stereo not given),6.9 µM (active)
3,CC[C@]1(O)C[C@H]2CN(CCc3c([nH]c4ccccc34)[C@@](C(=O)OC)(c3cc4c(cc3OC)N(C=O)[C@H]3[C@@](O)(C(=O)OC)[C@H](OC(C)=O)[C@]5(CC)C=CCN6CC[C@]43[C@@H]65)C2)C1,inactive
4,CC1=C(CO)C(=O)O[C@@H]([C@@H](C)[C@H]2CC[C@H]3[C@@H]4C[C@H]5O[C@]56[C@@H](O)C=CC(=O)[C@]6(C)[C@@H]4CC[C@]23C)C1,inactive
5,O=C(Nc1cc2cc[nH]c2cn1)c1ccccc1,4.35 µM (active)
6,CC(=NNC(=S)N1CCC1)c1ccccn1,inactive
7,CS(=O)(=O)c1ccc(-c2cn3ccccc3n2)cc1,4.35 µM (active)
8,O=C(O)c1cc([N+](=O)[O-])ccc1NCCCc1ccccc1,19.5 µM (active)
9,CC(C(=O)O)c1ccc(C(=O)c2ccccc2)s1 (stereo not given),8.69 µM (active)
10,CCCC(=O)OC[C@@H](OC(=O)CCC)[C@@H](OC(=O)CCC)[C@H](Cn1c2nc(=O)[nH]c(=O)c-2nc2cc(C)c(C)cc21)OC(=O)CCC,inactive
11,O=C(O)[C@@H](c1ccc(OCc2ccc3ccccc3n2)cc1)C1CCCC1,13.8 µM (active)
12,COc1ccc2nc(NC(=O)Nc3ccccc3)sc2c1,21.8 µM (active)
13,CC(C)(C)OC(=O)CN(Cc1ccc(Cl)cc1)Cc1ccc([N+](=O)[O-])s1,inactive
14,Cc1cccc(/C=C/c2ccccc2)n1,12.3 µM (active)
15,CC1(C)Cc2c(sc(NC(=S)NC(=O)c3ccccc3)c2C(=O)O)CO1,inactive
16,CC(C(=O)O)c1ccc(C(=O)c2cccs2)cc1 (stereo not given),17.3 µM (active)
17,NC(N)=NN=C(/C=C/c1ccc([N+](=O)[O-])o1)/C=C/c1ccc([N+](=O)[O-])o1,inactive
18,C=C1C(=O)[C@@]23C(CC[C@@H]1[C@H]2O)[C@@]12CO[C@]3(O)[C@@H](O)[C@@H]1C(C)(C)CC[C@@H]2O (stereo not given in full),inactive
19,O=C(C=CC=Cc1ccc2c(c1)OCO2)N1CCCCC1,19.5 µM (active)
20,C[C@H](NC(=O)C(=O)Nc1ccccc1C(C)(C)C)C(=O)N[C@@H](CC(=O)O)C(=O)COc1c(F)c(F)cc(F)c1F,0.615 µM (active)
